In PubChem BioAssay (NCI):
Compounds without any hit were thinned out: in the full panel of roughly 79,000, 15% have a hit. Unmarked numbers belong to inactive results. Active and inactive are the calls of the source. Cut-off read from the data, not from the text of the source: active = growth inhibition above about 70%; inactive = the rest. Where a SMILES comes first, the peptide text is derived from it. [ ]: non-standard residue; d: D form. The star is where a group is joined. ξ: configuration not given here. NMeF = CN[C@@H](Cc1ccccc1)C(=O)O; NMeV = CN[C@H](C(=O)O)C(C)C; ξNMeN = CNC(CC(N)=O)C(=O)O; NMeA = CN[C@@H](C)C(=O)O; ξNMeV = CNC(C(=O)O)C(C)C; Boc = CC(C)(C)OC(=O)*

Key:
[1] = NCI Yeast Anticancer Drug Screen. Data for the rad50 strain (AID 155);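 note: 0% = growth of vehicle-only cultures of the same strain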; conditions: S. cerevisiae rad50 strain growth inhibition; at 50.0 µM; active compounds read high
Summary of the method: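 Inhibition values express reduced yeast growth in compound-treated cultures relative to vehicle-treated controls.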

[2] = NCI Yeast Anticancer Drug Screen. Data for the mec2-1 strain (AID 157); conditions: S. cerevisiae mec2-1 strain, at 50.0 µM, active compounds read high
Summary of the method: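 Yeast mec2-1 mutant treated with compound. Readout: growth inhibition vs vehicle controls.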

[3] = NCI Yeast Anticancer Drug Screen. Data for the sgs1 mgt1 strain (AID 161);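 note: 0% = growth of cultures given vehicle only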; conditions: S. cerevisiae sgs1 mgt1 strain, at 50.0 µM, active compounds read high
Summary of the method: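 Test agents were incubated with a DNA-repair-mutant yeast strain. Growth was then read and compared against vehicle-treated controls.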

[4] = NCI Yeast Anticancer Drug Screen. Data for the cln2 rad14 strain (AID 165);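 note: 0% = growth equal to vehicle treated cultures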; conditions: S. cerevisiae cln2 rad14 strain, at 50.0 µM, active compounds read high
Summary of the method: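 cln2 rad14 yeast strain; compound exposure; growth inhibition read vs vehicle controls.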

[5] = NCI Yeast Anticancer Drug Screen. Data for the bub3 strain (AID 167); conditions: S. cerevisiae bub3 mutant strain, at 50.0 µM, active compounds read high
Summary of the method: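 Steps: expose the mutant yeast strain to compound; grow alongside vehicle-treated cultures; measure growth; express inhibition against the vehicle cultures.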

[6] = NCI Yeast Anticancer Drug Screen. Data for the mlh1 rad18 strain (AID 175); conditions: S. cerevisiae mlh1 rad18 strain growth inhibition; at 50.0 µM; active compounds read high
Summary of the method: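 Yeast w/ defined DNA-repair lesions; compound exposure; growth vs vehicle controls → % inhibition.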

Row | Compound | growth inhibition [1] [%] | growth inhibition [2] [%] | growth inhibition [3] | growth inhibition [4] [%] | growth inhibition [5] [%] | growth inhibition [6] [%]
1 | C=CC[N+](C)(CC=C)CC[N+](C)(CC=C)CC=C | -15 | 1.35 | -14.9% | -43.5 | 1.6 | -18.4
2 | O=C(/C=C/c1cccc([N+](=O)[O-])c1)Nc1cccnc1 | 7.55 | -1.35 | 38.9% | -11.8 | 29.9 | 24.1
3 | COC(=O)[C@H](C)N(C)C(=O)C(CC(N)=O)N(C)C(=O)[C@H](Cc1ccccc1)N(C)C(=O)[C@@H]1CCCN1C(=O)[C@H](C(C)C)N(C)C(=O)C(C(C)C)N(C)C(=O)[C@@H](NC(=O)OC(C)(C)C)C(C)C (some centres undefined) (Boc-V[ξNMeV][NMeV]P[NMeF][ξNMeN][NMeA]-OMe) | -20.1 | -16.6 | -13.9% | 8.9 | 8.65 | -5.4
4 | COc1ccc(/C=C2\CN(C)Cc3c2nc(N)nc3-c2ccc(OC)cc2)cc1 | 2.05 | -13.1 | 5.2% | 38.1 | -5.5 | 5.75
5 | COc1cc2nncc(SCc3ccc(Cl)cc3Cl)c2cc1OC | 16.9 | 2.9 | -1.65% | 23.8 | 1.2 | 8.25
6 | COc1ccc(C(=O)N2CCN(C)CC2)cc1OC | 19.1 | -3.95 | -8.3% | 13.4 | -1.75 | 4.2
7 | O=C(NCCCl)Oc1cccn(C(=O)NCCCl)c1=O | 7.15 | 9.7 | -2.55% | 9.1 | 0.65 | -0.8
8 | Cc1cc(OC(=O)c2ccccc2)cc(C)c1OC(=O)c1ccccc1 | 10 | 2.9 | 0.1% | -6.15 | 7.15 | -6.7
9 | Cc1ccsc1C(=O)c1ccccc1 | -11.6 | -7 | -5.65% | -24.6 | -1.5 | 5.45
10 | CN1CCS(=O)(=O)CC1 | 5.4 | -40 | -17.6% | -2.55 | 1.75 | 5.05
11 | OC(C(c1ccccc1)N1CCCCC1)C(O)(c1ccccc1)c1ccccc1 (centres undefined) | 12.2 | -3.15 | 22.6% | 24.9 | 6.2 | -0.5
12 | C=Cn1c([N+](=O)[O-])cnc1/C=C/c1ccc(C(=O)OCCN2CCOCC2)cc1 | 68.8 | 16.4 | 78.3% (active) | 34.9 | -10.2 | 53
13 | O=c1[nH]c(Nc2cccc(CO)c2)nc2nc[nH]c12 | 5.35 | -11 | -25.8% | 0.9 | -15.7 | -26.4
14 | CNC(=O)CN(CC(N)=O)C(=O)NC | -29.5 | -20.3 | -27.6% | 0.65 | -23 | -35
15 | CCCCSCC(N)C(=O)OC (centres undefined) | 19.1 | -11.2 | 4% | -65.5 | 3.75 | 2.8
16 | O=C1OC(=O)C2C3CC(C4OC34)C12 (centres undefined) | -12.2 | 29.3 | -3.55% | -20.8 | -9.9 | 4.05
17 | Cc1ccc(S(=O)(=O)NC2CC3(C)CCC2C3(C)C)cc1 (centres undefined) | -0.6 | -20.4 | -5.55% | -46.1 | 14.8 | -4.45
18 | COc1cccc2c1OC(=O)C(S(=O)(=O)c1ccccc1)C2 (centres undefined) | -7.8 | -3.95 | 5.5% | -37.5 | -7.25 | -3.65
19 | CCCc1ccc(N=Cc2cc(OC)c(OC)c(OC)c2)cc1 | -1.85 | 13.3 | 13.5% | 4.4 | -8 | 21.6
20 | NS(=O)(=O)c1ccc(NCc2cnc3ccccc3c2)cc1 | -4.65 | -22.3 | 12% | -5.25 | 4.1 | 27.4

Row | Compound | growth inhibition [1] [%] | growth inhibition [2] [%] | growth inhibition [3] | growth inhibition [4] [%] | growth inhibition [5] [%] | growth inhibition [6] [%]
21 | CCCCCN(CCCCC)c1ccc(/C=C/c2ccnc3ccccc23)cc1 | 1.6 | 7.05 | 22.9% | -15.7 | -10.2 | 14.6
22 | CCOCCC(=O)OCCC(C)OC (centres undefined) | 4.95 | 11 | 11.2% | -26.4 | -58.1 | -37.2
23 | O=CCCc1ccccc1 | 31.6 | -22.1 | -22.2% | -29.6 | 22 | 56.1
24 | CCCCCCc1cc2cc(C(=O)Nc3nc(C45CC6CC(CC(C6)C4)C5)cs3)c(=O)oc2cc1O | -16.4 | -19.8 | -1.15% | 17.9 | -16.6 | -11.7
25 | CC(NC(=O)C(Cc1ccccc1)NC(=O)OCc1ccccc1)C(=O)NC1C(CO)OC(n2cnc3c(N)ncnc32)C1O (centres undefined) | 15.3 | -3.9 | -2.1% | -1.1 | -2.5 | 16.5
26 | C=CCCCCCCCCCCC | -11.3 | -11.2 | -14.1% | 11.7 | 1.95 | -4.9
27 | COc1ccc(CC(O)CN2CCC(CCN)CC2)cc1 (centres undefined) | -19.8 | -7.45 | -12.2% | -47.9 | 23.6 | -5.65
28 | COc1ccc(-c2cc(-c3ccccc3)n(C3OCC(OC(C)=O)C(OC(C)=O)C3OC(C)=O)c(=S)c2C#N)cc1 (centres undefined) | 12.1 | 18.9 | -12.7% | 4.55 | -3.6 | 32.4
29 | CCS(=O)(=O)CC(C)O (centres undefined) | 13.7 | -11.3 | -4.2% | 10.1 | 11 | -7.95
30 | CCCC(O)CNCC1CCC2CCc3cccc1c32 (centres undefined) | -2.9 | 5.8 | 4.5% | 2.05 | 20.4 | 18.9
31 | CC1CCC(CC(N)=O)C1(C)C (centres undefined) | 11.8 | -7.15 | 2.75% | -22.2 | 2.85 | 0.35
32 | N#CCN(CCc1ccccc1)CCc1ccccc1 | 8.35 | -9.95 | 13.2% | -17.6 | -0.35 | 34.1
33 | Nc1ccc2ccccc2c1S(=O)(=O)O | 16.1 | -6.4 | 15% | 4.65 | -2.4 | -27
34 | CNc1ncnc2c1ncn2C1OC(CO)C(O)C1O (centres undefined) | -1.4 | 9.95 | 4.45% | -20.1 | -4.1 | 6
35 | COc1ccc(C(c2cc3c(cc2O)OCO3)N2CCN(C(c3cc4c(cc3O)OCO4)c3ccc(OC)cc3OC)CC2)c(OC)c1 (centres undefined) | -15.1 | 1.55 | 30.2% | 23.1 | -11.9 | 3.45
36 | NNCCc1n[nH]c(=O)n1N | -3.5 | -18.4 | 9.55% | 2.55 | 5.1 | -8.15
37 | O=C1C2Cc3ccccc3CN2C(=O)N1CCN1CCOCC1 (centres undefined) | 7.25 | -21.8 | -4.15% | 12.8 | 3.25 | 22.6
38 | CC(C)CCCOC(=O)c1ccccc1 | 3.05 | -6.5 | -1.65% | -3.2 | 21.6 | -1
39 | Cc1c2c(cc3c(=O)ccn(CCN(C)C)c13)c(=O)ccn2CCN(C)C | -71.1 | -22.8 | -11.8% | 14.3 | -20.4 | -16.4
